Measurements taken from the supplement of paper PMC11417369.
± gives the standard deviation of the averaged measurements. The full ranking holds about 25,000 sequences; the median of “ln(normalized median fluorescence intensity)” is about 7.9, and the highest 2% start at about 11. For the sample, the highest values were picked, then their nearest neighbours and some sequences at random.

test system: PfAP2-I AP2 domain 3 (GST-tagged); test: gcPBM binding intensity (ln(normalized median fluorescence intensity)); higher = stronger DNA binding
Summary of the method: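 Binding intensity is defined as the maximum Masliner-normalised natural-log median intensity across replicate spots for either probe orientation. It was measured on an Agilent 4 × 180k array of primer-extended double-stranded 36-bp intergenic genomic probes and negative controls, to which GST-tagged P. falciparum DNA-binding domains made in E. coli were applied for 1 h in 1× PBS with 1% milk, 0.2 mg/ml BSA, 0.5% salmon testes DNA and 0.03% Triton X-100. Detection was by Alexa488 anti-GST antibody and scanning at 488 nm.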

Sequence	gcPBM binding intensity (ln)
GCTAAAAGTATATGCACACACATATATATGCACATA [CACACA_site1635]	10.3 ± 0.16
TTTTTATATGCGTATTGTACATTATACATATATATA [XGTACX_site6786]	7.97 ± 0.38
TATGAATGTATATGTTGTACATATAAATATTTATAT [XGTACX_site1146]	7.72 ± 0.34
TACATATTGATATATACACACAAAAAAATAAATTCT [CACACA_site6198]	7.61 ± 0.54
ATGGATTATTTTTAAACATGCAGTAGTGATGAAAAA [TGCATGCA_site346]	8.36 ± 0.53
GTTAATCACCATGTGGTGCATATAAGGGCATATTAT [GTGCAC_site9748]	11 ± 0.55
GCTCATATGACAACAACACACAAAAAAATAAAATGA [CACACA_site714]	7.8 ± 0.69
TAATTATAATAATAACGTACATATATAAAATGGTGA [XGTACX_site8434]	8.04 ± 0.34
TATGTGCACCCATGTACATGCGGACATATGTTATAT [TGCATGCA_site383]	11 ± 0.9
CTACCTTTAATATATACACACACATAAAAAAAATAT [CACACA_site8548]	8.05 ± 0.28
CAATTTTACTCATAAACACACATATATATGTTATTA [CACACA_site3152]	7.66 ± 0.53
TAATTTTCAATAATTTGTACATAATTTTTATAAATT [XGTACX_site8133]	7.49 ± 0.3
TTTTGTTTATGTGTGCATTATATTATATTTTTTATT [TGCATGCA_negctrl_site146]	10.9 ± 0.45
ATTTCTCAATCGTAATGTACAAAAAAAAGGGAAAAG [XGTACX_site2781]	7.9 ± 0.58
TTTAAATTTTAATATGCACACAAAATGTTATATTAA [CACACA_site8015]	9.06 ± 0.13
TGAACATCATTTTTATGTACACACACATATACGTTG [XGTACX_site3864]	7.96 ± 0.28
TTAAAAGAATATAATGCACACATTATTTTATTTTAT [CACACA_site3772]	10.9 ± 0.73
TATAGATACACTTTGTGTACATAAAAATTGTATTAA [XGTACX_site7137]	7.66 ± 0.29
ATAATTACATAGATTGGTACACATTTTTGATTGTAT [XGTACX_site3802]	7.71 ± 0.44
ATTGTCAAAACACGCACACACATATACATAATAACA [CACACA_site1742]	8.2 ± 0.37
GAATAAATTAAAAACGCATGTATCATTACTACATAA [TGCATGCA_site111]	7.36 ± 0.48
CATATTATTATTTTGGTGCATACTTATATATATTTT	9.53 ± 0.085
TATTAATTTAAATGGGTGCAAAACCTATATAAATAT	10.6 ± 0.55
TAAATTTTAATATGCACACAAAATGTTATATTAAAA [CACACA_site4366]	9.13 ± 0.35

Sequence	gcPBM binding intensity (ln)
TCCTTTTTACTACTAGTGCATTATTTACAAGGTCCG [GTGCAC_site9441]	11.4 ± 0.68
TTTTTGTAAAATAAACGTACAAAACAATTGTTCATT [XGTACX_site6537]	7.82 ± 0.4
TTAAAAAATAACAAGGTGCAAATAGGTTTATAAAAT	10.84 ± 0.064
TATATATATATCAAGTGTACTTGTGTTTGTAATATT [XGTACX_site8854]	9.165 ± 0.049
AAAAATATAATATATGCACACATACATACATATATA [CACACA_site7915]	9.06 ± 0.057
ATATGCACTTTTTGCACACGTATGAATAACAAAATA [CACACA_site1810]	10 ± 0.25
ACATATCGGGTGCATTAACACACATTTATTTGAATA [CACACA_site8736]	11.8 ± 0.52
TATATAATAAGAAAATATGTGCGTAGTTCAGCAAAA [XGTACX_negctrl_site304]	8.26 ± 0.74
TTAATTATTATATAAGTGCAATAATAAAAAGTTGTA [GTGCAC_site9552]	10.7 ± 0.76
TTTTTTTTTATAAATACACACGTACGGGTGCATAAC [CACACA_site8444]	10.9 ± 0.73
GAAAATAAAATATTAGTGCATTATTTGATCAATAAT	11.3 ± 0.73
TACACCCATAGACACACACACACGCATAAAAAAAAA [CACACA_site8428]	8.36 ± 0.34
ATAAATAAGATACGTACACACATATACAAAATATAC [CACACA_site3661]	8.14 ± 0.26
TGCACAAAATTATGCACACACCTAAAATTAATTTTT [CACACA_site5596]	9.98 ± 0.32
TTCTGACCAATGCTATAAAATAATACAAAAGAAAAA [GTGCAC_negctrl_site3]	7.83 ± 0.35
AATTTATTTTTAAAAAGTACATACTTAAGAAAACGA [XGTACX_site3660]	8.12 ± 0.29
ATATATCCAATATATATATATATATATATATATATA [CACACA_negctrl_site160]	9.2 ± 0.67
TCACTTTTATAATATAATATTCTATATCTTATTTTT [GTGCAC_negctrl_site717]	7.47 ± 0.47
TTGTATTTCCTTAGGAGTACACATAAATAAGTAAAT [XGTACX_site6677]	8.22 ± 0.092
CTTTGTAGTATATTAACACACAACTGTTTATAATAT [CACACA_site6038]	7.77 ± 0.54
TTTTGTTTCTATATAAGATGGAAATATAAACTTGTA [CACACA_negctrl_site82]	7.64 ± 0.47
AAAAATATATAACAAAGTACATATATATTTAGTAAT [XGTACX_site8791]	7.43 ± 0.4
ATATTTTACAAATGCACACATAATTTTTTTTTTTTT [CACACA_site2763]	9.33 ± 0.099
AATTTAATATAATGCACACATAAAAAAAAAATCAAA [CACACA_site1]	10.9 ± 0.65
